# Source: PubChem BioAssay (National Center for Advancing Translational Sciences (NCATS))
# Most compounds without a hit are left out; they make up all but 2.4% or so of the library.
# D2 PAM-1: positively modulates the human D2 dopamine receptor allosterically; HEK293 T-REx D2, calcium flux, EC20 dopamine potentiation; P14416; actives 0.34% (n = 340,000); AID 485347; potentiation, % at 10 µM;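 active = potentiation over 3 SD above the plate norm, cut at about 30% in these data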; also: 0% is about no effect
# Target sequence (P14416 whole entry, looked up): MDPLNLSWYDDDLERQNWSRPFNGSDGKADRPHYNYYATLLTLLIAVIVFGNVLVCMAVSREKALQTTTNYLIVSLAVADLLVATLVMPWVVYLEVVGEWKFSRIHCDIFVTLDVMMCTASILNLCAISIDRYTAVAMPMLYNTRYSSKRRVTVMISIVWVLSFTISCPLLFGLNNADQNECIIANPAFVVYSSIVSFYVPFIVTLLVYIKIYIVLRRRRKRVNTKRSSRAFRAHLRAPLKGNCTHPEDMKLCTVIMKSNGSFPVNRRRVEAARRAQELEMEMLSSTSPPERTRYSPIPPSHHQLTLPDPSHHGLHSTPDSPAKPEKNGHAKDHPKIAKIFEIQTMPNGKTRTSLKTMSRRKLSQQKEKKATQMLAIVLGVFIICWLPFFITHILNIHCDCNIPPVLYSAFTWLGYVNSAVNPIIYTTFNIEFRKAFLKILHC
#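 Potentiation of an EC20 dopamine calcium response measured kinetically over 180 s, after a preceding 180 s compound-only read flagging agonists. Cells: inducible Hek293 Trex D2 line, 4000/well, cultured overnight at 30 C before dye loading.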
# D2 ag-1: activates the human D2 dopamine receptor; P14416; HEK293 T-REx D2 cells, calcium flux agonist mode; activation, % at 2 µM; actives 0.53% (n = 340,000); AID 485358;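 active = activation over 3 SD above normal in the single-dose calcium agonist read, cut at about 30% in these data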; also: 0% is about no effect
#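 Agonism is scored from calcium flux in a force-coupled, inducible HEK293 cell line expressing D2, read kinetically for 180 s after compound addition against dopamine controls.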
# D2 antagonist: antagonizes the human D2 dopamine receptor. P14416. HEK293 TREx D2 cells, calcium flux, dopamine EC80. inhibition, % at 10 µM. actives 2% (n = 340,000); in the data active = inhibition above about 30%; inactive = below that, where a call was filed; also: 0% is about no effect
#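 Inhibition of EC80 dopamine-driven calcium flux, recorded kinetically, defines activity here; cells are a tetracycline-induced HEK293 T-REx line expressing force-coupled D2.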
# D2 ag-2: activates the human D2 dopamine receptor | DiscoveRx PathHunter D2 beta-arrestin, luminescence, 90 min; 100% = 57 uM dopamine signal | AID 624465 | actives 0.084% (n = 360,000) | P14416 | activation, % (concentration not given with the values); in the data active = activation above about 40%
#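 Agonist mode: compounds alone added to overnight-plated D2 PathHunter cells for 90 min at 37 C, with 57 uM final dopamine (EC100) defining full response. Beta-arrestin recruitment detected by chemiluminescent reagent, read after 1 h at ambient temperature.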
# D2 PAM-2: positive allosteric modulators of human D2 dopamine receptor; potentiation, % (concentration not given with the values); actives 0.23% (n = 360,000); AID 624464; P14416; DiscoveRx D2 beta-arrestin cells, luminescence, 90 min; 100% = 57 uM dopamine signal; in the data active = potentiation above about 50%
#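 D2 cells co-treated with compound plus 50 nM dopamine (EC20) for 90 min at 37 deg C to detect potentiation. Beta-arrestin recruitment was read as enzyme-fragment luminescence after 1 h at ambient temperature. Full response was set by 57 uM dopamine.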
# * hit, by the source's call; ? = inconclusive; / = no result given; ! = a repeat was not active.
SMILES,D2 PAM-1,D2 ag-1,D2 antagonist,D2 ag-2,D2 PAM-2
Cc1ccc(/C(N)=N/OC(=O)c2cccs2)cc1,0,0,-32,?,77*
Cc1nc2sc(C(=O)Nc3ccc(F)cc3)c(N)c2c(-c2ccc(Br)cc2)c1C(=O)Nc1ccc(Cl)cc1,11,0,/,/,/
COc1cc(C(=O)NC2CCN(Cc3ccccc3)CC2)cc(Cl)c1OC,-24,0,89*,-1,-26
Cn1cc(-c2cc3n(n2)CCC(=O)N3CC(=O)NCc2ccc(Cl)cc2)c2ccccc21,-5,-2,/,/,/
COc1ccc(-c2noc(CSc3nnc(-c4ccncc4)n3-c3ccc(C)c(C)c3)n2)cc1,2,4,/,/,/
CN(CC(O)CN1CCOCC1)S(=O)(=O)O (stereo unspecified),4,1,34*!,-2,-5
CC[C@@H](C(=O)[C@@H](C)[C@@H](O)[C@H](C)CCc1ccc(C)c(O)c1C(=O)O)[C@H]1O[C@](CC)([C@H]2CC[C@](O)(CC)[C@H](C)O2)C[C@@H]1C,-20,15,49*,?,?
Cc1ccc(NC(=O)CSc2nnc3nc(C)cc(C)n23)cc1,-7,0,/,/,/
O=c1c2ccccc2oc2nc(-c3ccco3)n(CCc3ccccc3)c(=O)c12,3,-1,-5,/,/
Cc1cccc(Cn2cc(S(=O)(=O)c3ccccc3)c(=O)c3cc(F)c(N4CCOCC4)cc32)c1,5,0,/,/,/
COc1ccccc1CNc1nc(-c2ccco2)nn1C(=O)c1ccccc1[N+](=O)[O-],13,0,/,/,/
COc1ccc(CC(=O)Nc2ccc(S(=O)(=O)Nc3nccs3)cc2)cc1,-3,0,25,-3,-1
COc1ccc(N2CCN(C(=O)c3cc(S(=O)(=O)N4CCCCCC4)cn3C)CC2)cc1,/,-1,/,/,/
Cc1cc2c(cc1C)NC(c1c(C)n(C)n(-c3ccccc3)c1=O)C1=C(CC(C)(C)CC1=O)N2 (stereo unspecified),8,34*,13,-19,-70
CCS(=O)(=O)c1cccc(C(=O)N2CCN(c3nc4c(C)ccc(Cl)c4s3)CC2)c1,7,-1,/,/,/
COc1ccc(N2CCN(S(=O)(=O)c3ccc4c(c3)CC(C)N4C(C)=O)CC2)cc1 (stereo unspecified),-10,0,/,/,/
CC1CCCN(CC(O)COC(c2ccccc2)c2ccccc2)C1 (stereo unspecified),-10,1,50*,-1,-10
Cc1cc(C)nc(Sc2ccc([N+](=O)[O-])cc2[N+](=O)[O-])n1,10,0,-7,9,70*
CC(C)c1ccc(N(C(=O)CNC(=O)c2ccco2)C(C(=O)NC2CCCC2)c2ccncc2)cc1 (stereo unspecified),-10,0,31*,-6,-14
COc1ccc(-c2noc(C3CCCN(S(=O)(=O)c4cccc(Cl)c4)C3)n2)cc1OC (stereo unspecified),13,1,-1,-3,-3
Cc1cc(C)n(CCCNC(=O)C(C)(C)Oc2ccc(Cl)cc2)n1,6,0,31*,0,-13
CN1CCN(CCCNC(=O)c2cn(C)c3ccc(S(=O)(=O)N(C)C)cc3c2=O)CC1,8,1,-12,-1,-4
COc1ccc(NC2=NCC(=O)N2c2ccccc2F)cc1,7,-1,37*,-4,-1
Cc1nc2sccn2c(=O)c1CCN1CCC(=C(c2ccccc2)c2ccc(F)cc2)CC1,-25,2,73*,/,/
COc1ccc(Oc2nc3c(c(=O)n(C)c(=O)n3C)n2Cc2ccc(Cl)cc2Cl)cc1,8,0,/,/,/
SMILES,D2 PAM-1,D2 ag-1,D2 antagonist,D2 ag-2,D2 PAM-2
COc1ccc(OC)c(NC(=O)Cn2c(=O)cc(C)c3c(C)nn(-c4cccc(Cl)c4C)c32)c1,2,0,/,/,/
Cc1ncoc1C(=O)N1CCCC(C(=O)c2ccc(-c3ccccc3)cc2)C1 (stereo unspecified),-6,-1,52*,0,-7
CN(C(=O)c1ccc(Br)o1)C1CCS(=O)(=O)C1 (stereo unspecified),9,0,37*,1,-1
O=C(CN1C(=O)CSc2ccc(S(=O)(=O)N3CCOCC3)cc21)NCCCN1CCc2ccccc2C1,-20,1,47*,0,-21
Cc1c(Cl)cccc1NC(=O)c1ccc2c(c1)CCN2S(=O)(=O)c1ccccc1,4,/,/,/,/
COC(=O)c1[nH]c2cc(C)ccc2c1NC(=O)CN1CCN(c2ccccc2OC)CC1,-20,0,70*,-4,-35
COc1cc(C(=O)Nc2ccc(S(=O)(=O)NC(C)C)cc2)cc(OC)c1OC,0,0,31*,2,-6
COC(=O)c1ccc(OCC(O)CN2CCN(CC(O)COc3ccc(C(=O)OC)cc3)CC2)cc1 (stereo unspecified),10,0,4,-2,-4
CCc1nnc(SC(CC)C(=O)Nc2cccc(OC)c2)c2cc3oc(C)cc3n12 (stereo unspecified),0,-1,/,/,/
CCc1cccc(NC(=O)CSC2=Nc3ccccc3N=C(c3ccc(F)cc3)C2)c1,-4,2,/,/,/
CCN(CC(=O)NCc1ccc(F)cc1)C(=O)/C=C/c1ccc(OC)c(S(=O)(=O)NC(C)C)c1,-8,-1,33*,-2,-7
COc1cc(Br)c(C2CC(=O)Nc3cc(OC)c(OC)c(OC)c32)cc1OC (stereo unspecified),/,-1,/,/,/
CCCNC(=S)N1CCC(C(=O)c2ccc(F)cc2)CC1,35*,1,10,-1,-2
CCCOc1ccc(-c2c(C(=O)N/N=C/c3cccs3)nnn2-c2nonc2N)cc1,49*,0,19,1,4
CCN1CCN(S(=O)(=O)c2ccc(Cl)c(C(=O)NC(C)(C)C)c2)CC1,-9,5,30*,-5,-3
COc1cc(OC)cc(C(=O)N[C@H](C(=O)OCn2nnc3ccccc3c2=O)C(C)C)c1,31*,-1,-12,-4,-7
COc1ccc(OC)c(CN2CCCC(C(=O)c3ccccc3SC)C2)c1 (stereo unspecified),-18,0,51*,-4,-20
COc1ccc(C(CNC(=O)c2cc3c(s2)CCC(C)C3)N2CCOCC2)cc1 (stereo unspecified),-26,0,20,-3,-5
CCCCn1c(N)c(N(Cc2ccccc2OC)C(=O)c2ccc([N+](=O)[O-])s2)c(=O)[nH]c1=O,-1,0,-23,?,50*
COc1ccc(C(=O)Nc2ccc(C(=O)OCC(=O)c3cccc4ccccc34)cc2)cc1,0,1,76*,3,-17
Cc1ccc(NC(=O)Cn2c(=O)n(Cc3ccccc3)c(=O)c3c2c2cc(C)ccc2n3C)cc1,12,0,/,/,/
COc1cccc(-n2cnnn2)c1,-11,0,38*,-1,-14
Cc1ccccc1NCC(=O)N/N=C/C(Br)=C/c1ccccc1,33*,-1,-6,0,-8
O=C(O)C1CCN(C(=O)COc2ccc3c4c(c(=O)oc3c2)CCC4)CC1,16,5,15,-3,-7
O=C(CCN1CCC(c2ccccc2)C1)c1cccs1 (stereo unspecified),-23,0,11,-1,-16
